Test results: ChEMBL document CHEMBL1961873, “Compounds: GSK PKIS; Assays: Nanosyn kinase panel” (2012)

What was measured:
[1] = target: Fibroblast growth factor receptor 4 (Homo sapiens) (UniProt P22455); details: at 1 µM;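 note: reported figure is the averaged percent inhibition of FGFR4, from the GSK PKIS kinase screening panel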
[2] = target: Tyrosine-protein kinase Fgr (Homo sapiens) (UniProt P09769); details: at 0.1 µM
[3] = target: Tyrosine-protein kinase Fgr (Homo sapiens) (UniProt P09769); details: at 1 µM
[4] = target: Vascular endothelial growth factor receptor 1 (Homo sapiens) (UniProt P17948); details: at 0.1 µM
[5] = target: Vascular endothelial growth factor receptor 1 (Homo sapiens) (UniProt P17948); details: at 1 µM
[6] = target: Receptor-type tyrosine-protein kinase FLT3 (Homo sapiens) (UniProt P36888); details: at 0.1 µM
[7] = target: Receptor-type tyrosine-protein kinase FLT3 (Homo sapiens) (UniProt P36888); details: at 1 µM
[8] = system: T1, Receptor-type tyrosine-protein kinase FLT3 (Homo sapiens), P36888 [D835Y]; details: at 0.1 µM
T1 sequence (whole entry): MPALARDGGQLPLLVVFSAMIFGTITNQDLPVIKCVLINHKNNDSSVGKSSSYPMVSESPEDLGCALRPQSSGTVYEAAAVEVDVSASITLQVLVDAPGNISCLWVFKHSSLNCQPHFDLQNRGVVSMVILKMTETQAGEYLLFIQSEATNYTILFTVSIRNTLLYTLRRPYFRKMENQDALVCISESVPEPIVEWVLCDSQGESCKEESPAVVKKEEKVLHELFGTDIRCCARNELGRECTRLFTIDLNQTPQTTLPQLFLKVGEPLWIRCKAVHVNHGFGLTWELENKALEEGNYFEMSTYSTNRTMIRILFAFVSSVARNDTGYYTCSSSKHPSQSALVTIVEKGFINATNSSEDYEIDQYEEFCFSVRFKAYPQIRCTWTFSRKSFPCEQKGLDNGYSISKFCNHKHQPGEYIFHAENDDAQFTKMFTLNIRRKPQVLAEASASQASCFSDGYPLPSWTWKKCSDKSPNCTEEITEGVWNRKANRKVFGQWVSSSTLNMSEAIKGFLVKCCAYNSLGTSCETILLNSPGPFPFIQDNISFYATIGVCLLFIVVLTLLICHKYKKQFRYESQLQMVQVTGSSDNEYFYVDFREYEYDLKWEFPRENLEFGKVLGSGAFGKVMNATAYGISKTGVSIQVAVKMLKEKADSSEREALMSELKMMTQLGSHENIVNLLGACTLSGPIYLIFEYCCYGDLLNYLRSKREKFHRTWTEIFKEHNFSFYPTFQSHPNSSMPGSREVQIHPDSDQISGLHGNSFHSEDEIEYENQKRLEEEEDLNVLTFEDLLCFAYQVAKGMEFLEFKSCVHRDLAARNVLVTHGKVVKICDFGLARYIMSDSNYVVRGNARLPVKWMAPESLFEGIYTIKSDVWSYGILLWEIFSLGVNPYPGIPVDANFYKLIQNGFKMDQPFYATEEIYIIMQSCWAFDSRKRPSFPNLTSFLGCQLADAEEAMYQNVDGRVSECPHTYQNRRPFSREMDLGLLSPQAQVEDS

[9] = target: Non-receptor tyrosine-protein kinase TYK2 (Homo sapiens) (UniProt P29597); details: at 1 µM;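 note: values are mean percent inhibition of TYK2 kinase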
[10] = target: T2, Tyrosine-protein kinase receptor TYRO3 (Homo sapiens) (UniProt Q06418); details: at 0.1 µM
T2 sequence (whole entry): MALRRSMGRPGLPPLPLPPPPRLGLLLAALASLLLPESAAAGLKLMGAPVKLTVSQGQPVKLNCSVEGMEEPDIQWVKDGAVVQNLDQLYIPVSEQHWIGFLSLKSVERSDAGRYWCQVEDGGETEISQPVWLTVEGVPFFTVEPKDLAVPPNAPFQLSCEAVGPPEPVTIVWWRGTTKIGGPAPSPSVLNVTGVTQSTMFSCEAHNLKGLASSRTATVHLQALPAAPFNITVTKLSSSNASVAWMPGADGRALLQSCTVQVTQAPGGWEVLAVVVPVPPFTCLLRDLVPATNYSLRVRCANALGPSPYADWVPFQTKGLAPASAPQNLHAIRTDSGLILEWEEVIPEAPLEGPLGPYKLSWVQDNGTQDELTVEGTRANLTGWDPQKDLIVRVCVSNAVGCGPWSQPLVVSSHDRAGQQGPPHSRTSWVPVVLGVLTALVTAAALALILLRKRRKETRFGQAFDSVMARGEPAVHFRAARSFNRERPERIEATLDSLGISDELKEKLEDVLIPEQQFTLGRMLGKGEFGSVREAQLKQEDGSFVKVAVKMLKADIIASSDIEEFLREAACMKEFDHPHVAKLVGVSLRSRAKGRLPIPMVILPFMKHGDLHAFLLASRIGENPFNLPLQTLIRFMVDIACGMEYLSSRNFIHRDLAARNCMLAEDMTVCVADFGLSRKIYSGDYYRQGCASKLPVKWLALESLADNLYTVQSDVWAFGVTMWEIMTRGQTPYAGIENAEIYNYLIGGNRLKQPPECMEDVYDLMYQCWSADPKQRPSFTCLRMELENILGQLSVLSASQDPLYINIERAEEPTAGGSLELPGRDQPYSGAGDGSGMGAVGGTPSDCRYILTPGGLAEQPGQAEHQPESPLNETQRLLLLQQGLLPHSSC

[11] = target: T2, Tyrosine-protein kinase receptor TYRO3 (Homo sapiens); details: at 1 µM
[12] = target: Tyrosine-protein kinase Yes (Homo sapiens) (UniProt P07947); details: at 0.1 µM
[13] = target: Tyrosine-protein kinase Yes (Homo sapiens) (UniProt P07947); details: at 1 µM
[14] = target: T3, Tyrosine-protein kinase ZAP-70 (Homo sapiens) (UniProt P43403); details: at 0.1 µM
T3 sequence (whole entry): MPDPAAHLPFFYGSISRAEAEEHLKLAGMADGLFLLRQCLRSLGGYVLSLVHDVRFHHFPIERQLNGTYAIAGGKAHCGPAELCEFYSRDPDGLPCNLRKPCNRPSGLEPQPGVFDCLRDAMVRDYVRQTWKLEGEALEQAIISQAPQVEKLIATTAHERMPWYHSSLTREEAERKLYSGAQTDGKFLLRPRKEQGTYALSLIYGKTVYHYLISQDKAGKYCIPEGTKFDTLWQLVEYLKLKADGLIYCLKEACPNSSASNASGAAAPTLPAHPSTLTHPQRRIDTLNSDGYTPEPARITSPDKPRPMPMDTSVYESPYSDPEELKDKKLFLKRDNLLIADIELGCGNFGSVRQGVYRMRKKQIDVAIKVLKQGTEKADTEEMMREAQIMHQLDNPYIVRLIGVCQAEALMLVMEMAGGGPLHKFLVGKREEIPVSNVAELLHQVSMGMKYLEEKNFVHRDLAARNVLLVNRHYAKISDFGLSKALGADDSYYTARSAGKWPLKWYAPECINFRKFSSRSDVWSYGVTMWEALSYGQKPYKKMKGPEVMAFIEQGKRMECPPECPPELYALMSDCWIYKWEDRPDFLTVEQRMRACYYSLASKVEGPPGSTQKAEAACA

[15] = target: T3, Tyrosine-protein kinase ZAP-70 (Homo sapiens); details: at 1 µM
[16] = target: Serine/threonine-protein kinase B-raf (Homo sapiens) (UniProt P15056); details: at 0.1 µM
[17] = target: Serine/threonine-protein kinase B-raf (Homo sapiens) (UniProt P15056); details: at 1 µM
[18] = system: Serine/threonine-protein kinase B-raf (Homo sapiens), P15056 [V600E]; details: at 0.1 µM
[19] = system: Serine/threonine-protein kinase B-raf (Homo sapiens), P15056 [V600E]; details: at 1 µM
[20] = target: RAF proto-oncogene serine/threonine-protein kinase (Homo sapiens) (UniProt P04049); details: at 0.1 µM;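 note: values are mean CRAF kinase inhibition from profiling of the GSK Published Kinase Inhibitor Set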
Chain of RAF proto-oncogene serine/threonine-protein kinase (Homo sapiens) (P04049 whole entry): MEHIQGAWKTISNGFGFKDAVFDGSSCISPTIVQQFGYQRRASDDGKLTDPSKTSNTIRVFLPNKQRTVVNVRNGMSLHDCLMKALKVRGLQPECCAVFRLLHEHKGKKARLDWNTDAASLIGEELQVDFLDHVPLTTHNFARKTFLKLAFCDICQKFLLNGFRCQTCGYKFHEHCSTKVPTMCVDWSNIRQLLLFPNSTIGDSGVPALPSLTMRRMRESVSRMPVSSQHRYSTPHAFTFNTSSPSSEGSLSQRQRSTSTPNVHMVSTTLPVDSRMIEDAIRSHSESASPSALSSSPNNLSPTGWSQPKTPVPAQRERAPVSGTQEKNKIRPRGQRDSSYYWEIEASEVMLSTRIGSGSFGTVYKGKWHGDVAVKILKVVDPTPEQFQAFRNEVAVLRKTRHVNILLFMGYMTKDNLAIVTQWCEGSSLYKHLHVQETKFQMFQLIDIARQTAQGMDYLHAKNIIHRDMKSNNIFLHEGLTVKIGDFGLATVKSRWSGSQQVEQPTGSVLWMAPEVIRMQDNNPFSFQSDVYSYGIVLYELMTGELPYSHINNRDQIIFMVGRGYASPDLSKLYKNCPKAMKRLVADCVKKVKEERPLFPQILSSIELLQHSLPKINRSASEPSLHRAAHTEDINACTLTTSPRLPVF

Chain of Non-receptor tyrosine-protein kinase TYK2 (Homo sapiens) (P29597 whole entry): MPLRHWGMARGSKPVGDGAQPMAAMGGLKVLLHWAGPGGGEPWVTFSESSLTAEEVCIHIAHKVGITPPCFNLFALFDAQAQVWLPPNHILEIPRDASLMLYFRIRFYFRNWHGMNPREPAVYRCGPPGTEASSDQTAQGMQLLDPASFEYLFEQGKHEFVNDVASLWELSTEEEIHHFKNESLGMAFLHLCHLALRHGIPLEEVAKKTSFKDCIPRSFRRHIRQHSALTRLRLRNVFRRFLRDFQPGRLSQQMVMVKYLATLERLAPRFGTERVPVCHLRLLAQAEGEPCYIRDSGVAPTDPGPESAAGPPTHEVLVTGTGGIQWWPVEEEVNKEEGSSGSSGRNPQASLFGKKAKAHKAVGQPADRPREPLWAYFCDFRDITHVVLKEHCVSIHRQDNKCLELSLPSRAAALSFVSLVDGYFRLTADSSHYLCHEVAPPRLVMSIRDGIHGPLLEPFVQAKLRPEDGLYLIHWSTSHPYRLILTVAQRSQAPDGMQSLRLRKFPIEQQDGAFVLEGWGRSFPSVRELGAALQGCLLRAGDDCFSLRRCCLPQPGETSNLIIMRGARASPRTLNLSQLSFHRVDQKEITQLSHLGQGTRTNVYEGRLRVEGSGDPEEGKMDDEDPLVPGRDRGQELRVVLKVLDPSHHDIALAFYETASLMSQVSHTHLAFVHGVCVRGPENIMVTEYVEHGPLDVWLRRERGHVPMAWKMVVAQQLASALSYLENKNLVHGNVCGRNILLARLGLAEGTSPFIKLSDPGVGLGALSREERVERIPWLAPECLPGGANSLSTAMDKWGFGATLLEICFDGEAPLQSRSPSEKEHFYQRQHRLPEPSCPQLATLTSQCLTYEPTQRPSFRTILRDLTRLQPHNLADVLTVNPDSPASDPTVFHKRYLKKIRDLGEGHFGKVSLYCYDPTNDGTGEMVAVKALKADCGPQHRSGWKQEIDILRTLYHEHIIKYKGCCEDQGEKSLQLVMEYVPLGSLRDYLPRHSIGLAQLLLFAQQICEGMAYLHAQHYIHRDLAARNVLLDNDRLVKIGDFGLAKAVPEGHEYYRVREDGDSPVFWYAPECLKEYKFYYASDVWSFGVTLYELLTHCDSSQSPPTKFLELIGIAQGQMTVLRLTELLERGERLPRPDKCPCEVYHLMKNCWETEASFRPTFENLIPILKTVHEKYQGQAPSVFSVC
Chain of Serine/threonine-protein kinase B-raf (Homo sapiens), P15056 [V600E] (P15056 whole entry V600E): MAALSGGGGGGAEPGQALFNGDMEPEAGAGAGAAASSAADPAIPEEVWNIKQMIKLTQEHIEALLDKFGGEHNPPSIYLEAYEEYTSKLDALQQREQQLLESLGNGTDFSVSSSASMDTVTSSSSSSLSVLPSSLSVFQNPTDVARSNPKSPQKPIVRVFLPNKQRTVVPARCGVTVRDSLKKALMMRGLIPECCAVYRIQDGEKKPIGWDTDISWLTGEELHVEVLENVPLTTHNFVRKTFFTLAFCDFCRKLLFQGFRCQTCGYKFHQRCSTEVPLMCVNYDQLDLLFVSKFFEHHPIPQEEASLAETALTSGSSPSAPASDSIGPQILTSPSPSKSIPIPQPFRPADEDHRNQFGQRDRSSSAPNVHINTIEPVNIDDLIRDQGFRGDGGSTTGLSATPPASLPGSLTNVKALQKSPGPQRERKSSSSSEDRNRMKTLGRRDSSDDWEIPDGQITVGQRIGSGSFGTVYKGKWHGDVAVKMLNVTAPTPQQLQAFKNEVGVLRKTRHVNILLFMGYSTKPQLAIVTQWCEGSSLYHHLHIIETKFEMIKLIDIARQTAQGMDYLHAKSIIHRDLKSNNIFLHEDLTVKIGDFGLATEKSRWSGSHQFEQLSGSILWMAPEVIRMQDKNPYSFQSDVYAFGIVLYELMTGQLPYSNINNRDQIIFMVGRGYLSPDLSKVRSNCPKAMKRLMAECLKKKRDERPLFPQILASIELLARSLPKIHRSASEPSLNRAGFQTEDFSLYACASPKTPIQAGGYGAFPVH
Chain of Tyrosine-protein kinase Fgr (Homo sapiens) (P09769 2-529 limits assumed): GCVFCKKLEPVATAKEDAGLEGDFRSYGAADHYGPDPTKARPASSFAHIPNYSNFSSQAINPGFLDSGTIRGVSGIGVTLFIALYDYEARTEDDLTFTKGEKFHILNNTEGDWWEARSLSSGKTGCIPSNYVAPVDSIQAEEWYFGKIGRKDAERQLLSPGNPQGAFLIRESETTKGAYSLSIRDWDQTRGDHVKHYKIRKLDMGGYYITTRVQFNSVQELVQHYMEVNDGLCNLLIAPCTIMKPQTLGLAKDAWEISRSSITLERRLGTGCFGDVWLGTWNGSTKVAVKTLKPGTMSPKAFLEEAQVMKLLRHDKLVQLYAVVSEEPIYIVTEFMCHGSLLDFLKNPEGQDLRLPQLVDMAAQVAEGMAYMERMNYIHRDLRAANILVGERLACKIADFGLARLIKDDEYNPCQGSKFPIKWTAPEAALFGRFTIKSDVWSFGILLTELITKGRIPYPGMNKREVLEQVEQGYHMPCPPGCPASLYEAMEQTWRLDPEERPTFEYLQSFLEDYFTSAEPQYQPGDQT
Chain of Serine/threonine-protein kinase B-raf (Homo sapiens) (P15056 whole entry): as the sequence (P15056 whole entry V600E) above, with E600V counted along it
Chain of Tyrosine-protein kinase Yes (Homo sapiens) (P07947 2-543 limits assumed): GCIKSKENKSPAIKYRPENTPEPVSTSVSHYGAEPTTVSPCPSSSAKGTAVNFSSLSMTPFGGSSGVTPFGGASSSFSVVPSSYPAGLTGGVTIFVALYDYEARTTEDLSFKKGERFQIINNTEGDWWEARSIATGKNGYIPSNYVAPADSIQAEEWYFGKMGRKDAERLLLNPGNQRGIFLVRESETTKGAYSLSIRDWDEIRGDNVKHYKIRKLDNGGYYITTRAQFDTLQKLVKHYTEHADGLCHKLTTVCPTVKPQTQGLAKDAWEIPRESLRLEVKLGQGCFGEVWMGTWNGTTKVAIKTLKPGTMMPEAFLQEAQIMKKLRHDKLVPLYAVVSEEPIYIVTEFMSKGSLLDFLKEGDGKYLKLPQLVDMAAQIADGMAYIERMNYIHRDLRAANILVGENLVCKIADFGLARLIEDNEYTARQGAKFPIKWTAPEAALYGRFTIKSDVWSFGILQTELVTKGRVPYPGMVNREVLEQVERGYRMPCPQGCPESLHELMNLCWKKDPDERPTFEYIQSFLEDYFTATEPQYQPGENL
Chain of Fibroblast growth factor receptor 4 (Homo sapiens) (P22455 22-802 limits assumed): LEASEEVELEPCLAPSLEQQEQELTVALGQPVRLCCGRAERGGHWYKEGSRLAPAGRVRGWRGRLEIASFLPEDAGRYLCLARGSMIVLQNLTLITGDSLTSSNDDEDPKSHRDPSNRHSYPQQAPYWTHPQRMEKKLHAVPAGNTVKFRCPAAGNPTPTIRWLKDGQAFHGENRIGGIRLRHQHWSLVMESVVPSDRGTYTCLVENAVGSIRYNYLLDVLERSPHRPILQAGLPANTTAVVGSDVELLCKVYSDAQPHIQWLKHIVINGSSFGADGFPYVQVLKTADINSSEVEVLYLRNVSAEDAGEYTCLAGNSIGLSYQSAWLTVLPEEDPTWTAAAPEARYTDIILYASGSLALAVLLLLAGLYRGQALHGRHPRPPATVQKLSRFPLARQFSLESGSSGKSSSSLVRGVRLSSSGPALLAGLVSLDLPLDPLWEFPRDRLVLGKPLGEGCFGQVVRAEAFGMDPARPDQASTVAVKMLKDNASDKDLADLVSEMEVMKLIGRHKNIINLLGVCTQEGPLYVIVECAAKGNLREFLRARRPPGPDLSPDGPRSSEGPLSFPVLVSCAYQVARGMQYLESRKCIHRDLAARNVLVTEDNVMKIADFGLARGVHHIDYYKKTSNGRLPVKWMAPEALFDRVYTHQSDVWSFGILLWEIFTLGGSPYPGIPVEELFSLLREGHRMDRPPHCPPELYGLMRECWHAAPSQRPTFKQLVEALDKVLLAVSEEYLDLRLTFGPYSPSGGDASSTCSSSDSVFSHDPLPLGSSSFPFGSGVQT

Row | SMILES | inhibition [1] [%] | inhibition [2] [%] | inhibition [3] [%] | inhibition [4] [%] | inhibition [5] [%] | inhibition [6] [%] | inhibition [7] [%] | inhibition [8] [%] | inhibition [9] [%] | inhibition [10] [%] | inhibition [11] [%] | inhibition [12] [%] | inhibition [13] [%] | inhibition [14] [%] | inhibition [15] [%] | inhibition [16] [%] | inhibition [17] [%] | inhibition [18] [%] | inhibition [19] [%] | inhibition [20] [%]
1 | COc1cc2c(cc1Nc1nc(Nc3ccsc3C(N)=O)c3cc[nH]c3n1)N(C(=O)CN(C)C)CCC2(C)C | 4.78 | 1.11 | 6.75 | 1.44 | 1.83 | 4.2 | 13 | 0.35 | -1.34 | 3.88 | 18.6 | 2.57 | 0.61 | 2.36 | 14.9 | 6.5 | 14.9 | 7.15 | 14 | 1.55
2 | N#Cc1c(NC(=O)CN2CCOCC2)sc2c1CCCC2 | 2.81 | 2.52 | 4.31 | 0.23 | 4.24 | 1.8 | 4.78 | 0.3 | -0.83 | 2.15 | 3.91 | 3.9 | 3.95 | 1.13 | -1.02 | 5.62 | 6.96 | 5.95 | 4.84 | 4.41
3 | CN1CCC(n2cnc(-c3ccc(F)cc3)c2-c2ccnc(Nc3ccccc3)n2)CC1 | 1.8 | 11.5 | 33.7 | 0.12 | 3.33 | 0.8 | 1.93 | -1.9 | 0.82 | 2.41 | 2.25 | 8.83 | 42.3 | 1.81 | – | 3.78 | 4.47 | 3.27 | 6.57 | -3.04
4 | CCc1nn2ncccc2c1-c1ccnc(NC2CC2)n1 | 1.27 | 3.49 | 3.74 | 0.02 | 2.1 | 3.16 | 3.41 | -7.04 | 2.1 | -0.14 | 3.06 | 1.2 | 6.6 | 1.02 | -2.31 | 2.93 | 4.97 | 3.84 | 3.79 | 0.39
5 | COc1ccc(-c2cc(-c3c[nH]nc3-c3ccccn3)ccn2)cc1 | 6.88 | 5.33 | 4.21 | 3.66 | 8.02 | 3.81 | – | 1.47 | -4.16 | 2.81 | 4.46 | 3.5 | 7.41 | 1.69 | 2.09 | 7.54 | 6.98 | 7.82 | 6.42 | 0.24
6 | Cc1ccc2c(-c3ccnc(Nc4ccccc4)n3)c(-c3ccc(F)cc3)nn2n1 | 1.8 | 40.7 | 78.4 | 2.49 | 22.1 | 2.15 | 4.21 | 3.24 | -1.64 | 3.56 | 25.6 | 58.4 | 92.1 | 2.85 | 2.04 | 6.37 | 15.5 | 4.53 | 13 | -2.73
7 | Fc1ccc(-c2nn3ncccc3c2-c2ccnc(Nc3ccc4c(c3)OCCO4)n2)cc1 | 3.32 | 68.2 | 84 | 7.67 | 30.8 | 2.79 | 6.52 | -1.97 | -3.36 | 5.85 | 24.8 | 86.3 | 96.6 | 3.1 | 3.06 | 11.6 | 25.9 | 11.6 | 21.5 | 0.23
8 | Nc1ncc(-c2cccc(S(N)(=O)=O)c2)c2scc(-c3ccc(F)c(Cl)c3)c12 | 5.88 | 10.9 | 45.8 | 4.56 | 14.9 | 1.34 | 5.98 | -3.2 | -2.5 | 4.05 | 25.1 | 11.5 | 56.4 | 1.28 | 2.18 | 6.39 | 15.3 | 5.84 | 10.1 | -0.36
9 | FC(F)(F)c1cccc(-c2nn3ncccc3c2-c2ccnc(Nc3ccc4c(c3)OCCO4)n2)c1 | 2.21 | 32.5 | 75.3 | 0.57 | 12 | 0.74 | – | -3.8 | -3.08 | 4.46 | 22.9 | 32.1 | 82.8 | 2 | 3.05 | 2.88 | 6.42 | 1.76 | 7.02 | -1.62
10 | COc1ccc(CNC(=O)c2ccc(-c3cc(-c4nnc(C)o4)ccc3C)cc2)cc1 | 3.73 | 8.93 | 6.92 | -0.52 | -0.47 | 0.57 | -0.2 | -2.79 | 1.88 | 1.4 | 4.48 | -0.74 | 7.13 | 2.69 | 2.94 | 0.94 | -0.29 | 1.06 | 1.01 | 1.48
11 | COC(=O)c1sc(-n2cnc3cc(OC)c(OC)cc32)cc1OCc1ccccc1C(F)(F)F | 1.85 | 3.32 | 17.2 | 1.32 | 9.57 | 2.55 | 8.27 | -4.92 | -3.12 | 2.58 | 2.68 | 6.36 | 27 | 1.17 | 2.18 | 6.09 | 8.51 | 6.02 | 6.69 | 3.34
12 | COc1cc(/C=N/Nc2ncnc3[nH]ncc23)ccc1O | 2.77 | 12.4 | 52.6 | 2.92 | 10.6 | 3.29 | 17.4 | 3.54 | 4.1 | 4.61 | 26.6 | 16.4 | 58 | 0.75 | 7.51 | 5.39 | 8.88 | 4.62 | 8.2 | 4.83
13 | Cc1ccc(O)cc1Nc1ccnc2cc(-c3ccccn3)ccc12 | 30.8 | 52.2 | 82.7 | 82.1 | 95.7 | 3.74 | 4.17 | 1.48 | -4 | 4.12 | 13.9 | 58.2 | 90.7 | 0.52 | 4.03 | 9.05 | 12.1 | 8.35 | 9.49 | -1.1
14 | CCN1CCC(CC(=O)Nc2n[nH]c3nnc(-c4cccc(F)c4F)cc23)CC1 | -2.43 | 2.47 | 1.19 | 0.64 | -0.57 | 3.74 | 1.44 | – | 2.26 | 1.36 | 1.73 | 2.07 | 5.8 | -0.89 | 0.5 | 3.25 | 2.64 | 2.74 | 1.57 | 10.2
